# Compounds with a hit are over-represented: about 8.3% of the library has one in this group of screens.
# Giardia killer: kills Giardia lamblia | Giardia lamblia trophozoite viability | activity change, % at 7.66 µM, hits read low | 0.15% of 340,000 active | AID 540267; in the data active = activity change below about -80%; inconclusive = between about -30% and that limit;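 note: parasites exposed to compound for two days anaerobically before the ATP read; % is set by controls: 0 for no effect and ±100 for the full control effect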
#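 Luminescence from cellular ATP indicates surviving trophozoites (100 cells/well) following 48 hrs anaerobic compound treatment at 37 deg C; signal develops 15-30 min at room temperature.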
# SW480 rereplic: DNA re-replication induction in SW480 cells. SW480 DNA re-replication, Hoechst DNA content imaging, 48 h. Potency, µM (top dose mostly 46.1 µM), without a hit: at the top dose re-replication activation, most hits filed as activators. 1.8% of 340,000 active; note: potency is the fitted concentration of half-maximal effect; % of control where 0% means no effect; nearly all actives have a fitted effect of over 55% in size
#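 Cells (250 per well) received 23 nL compound or DMSO by pin tool and were kept 48 hr at 37 C, 5% CO2. Nuclei were then stained with Hoechst for 40 min and scanned for DNA content.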
# Gal4-VP16 FLuc: inhibits Gal4-VP16 luciferase reporter, ROR gamma counter-screen; Drosophila S2 Gal4-VP16 UAS-luciferase, luminescence, 20 h; AID 2546; 3.5% of 310,000 active; Potency, µM (top dose mostly 53.6 µM), for inactives: at the highest dose activity, negative = inhibition, most hits filed as inhibitors;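 note: Gal4-VP16 expression switched on by copper sulfate through the metallothionein promoter; potency is the fitted concentration of half-maximal effect; % is set by controls: 0 for no effect and ±100 for the full control effect; nearly all actives have a fitted effect of over 50% in size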
# MCF10A rereplic: DNA re-replication induction in MCF 10a cells; MCF 10A DNA re-replication, Hoechst nuclear intensity, 48 h; Potency, µM (titrated, usually from 46.1 µM), for inactives: at the highest dose activity, positive = re-replication, most hits filed as activators; 2.9% of 350,000 active; note: potency is the fitted concentration of half-maximal effect; % of control where 0% means no effect; nearly all actives have a fitted effect of over 50% in size
# RORg inh: blocks mouse ROR gamma transcriptional activity; P51450; Drosophila S2 Gal4-RORgamma UAS-luciferase reporter, 20 h; Potency, µM (titrated, usually from 53.6 µM), without a hit: top-dose activity change, negative = inhibition, usual class: inhibitors; 5.4% of 310,000 active; AID 2551; note: potency is the fitted concentration of half-maximal effect; % is set by controls: 0 for no effect and ±100 for the full control effect; nearly all actives have a fitted effect of over 60% in size
# Target sequence (P51450 whole entry, looked up, the tested form may be a part): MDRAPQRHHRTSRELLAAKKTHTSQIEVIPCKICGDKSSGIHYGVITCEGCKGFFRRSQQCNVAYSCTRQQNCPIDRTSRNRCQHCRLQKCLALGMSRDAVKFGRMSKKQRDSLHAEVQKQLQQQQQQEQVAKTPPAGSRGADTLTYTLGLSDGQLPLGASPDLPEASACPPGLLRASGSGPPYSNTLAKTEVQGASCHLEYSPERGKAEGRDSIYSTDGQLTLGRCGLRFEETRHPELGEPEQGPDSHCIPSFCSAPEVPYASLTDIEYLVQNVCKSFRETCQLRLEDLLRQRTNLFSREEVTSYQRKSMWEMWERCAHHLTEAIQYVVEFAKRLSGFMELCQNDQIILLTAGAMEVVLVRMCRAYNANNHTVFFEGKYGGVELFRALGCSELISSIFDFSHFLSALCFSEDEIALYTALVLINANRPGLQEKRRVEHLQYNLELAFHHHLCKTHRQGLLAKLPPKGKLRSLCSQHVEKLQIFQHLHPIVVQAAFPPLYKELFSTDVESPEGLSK
#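 A Gal4/UAS one-hybrid system in insect cells: metallothionein-promoter Gal4–ROR gamma fusion plus Photinus luciferase reporter. Copper sulfate 700 uM final, 20 hr ambient incubation, luminescent detection after 10 min with reagent.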
# BCR signal inh: chronic active BCR signaling inhibition; Potency, µM (doses to about 46.1 µM), for the others: at the top dose activity change, negative = inhibition, usual class: inhibitors; 0.05% of 340,000 active; ABC-DLBCL IkBa-CBG/CBR reporter, luminescence ratio, 4 h; active = well fitted inhibition curve with a large enough effect in the signal ratio, with a control signal flat, not every such curve was filed as active; inconclusive = small, poorly fitted or top-dose-only effect, or effect the other way, or a change in a side signal; the % refers to the signal ratio;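 note: potency is the fitted concentration of half-maximal effect; plate controls were basal doxycycline-induced cells for no effect and cells given 10 µM MG132 for full effect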
#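 TMD8 ABC-DLBCL cells carrying doxycycline-inducible green luciferase fused to IkappaBalpha plus unfused red luciferase were exposed to compounds (up to 46 uM) for 4 hrs at 37C. Activity came from the overlap-corrected green/red luminescence ratio.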
# Active calls of the source: *; ? = inconclusive; . = not tested or not shown; [ ] = remark or other dose. Unless noted, calls come from the whole dose curve; as a rule, active = well fitted curve in the direction sought with a large enough effect; inconclusive = small, poorly fitted or top-dose-only effect, or another doubt; inactive = no such curve, though single readings can be large; an effect the other way counts as inactive or inconclusive.
SMILES,Giardia killer,SW480 rereplic,Gal4-VP16 FLuc,MCF10A rereplic,RORg inh,BCR signal inh
CCN(CC)c1ccc2c(-c3ccc(S(=O)(=O)O)cc3S(=O)(=O)[O-])c3ccc(=[N+](CC)CC)cc-3oc2c1,5,-3%,?,-18%,-34%,?
CC(=O)/C(=N\Nc1ccccc1)Sc1cccc2cccnc12,?,0%,?,-7%,14µM*,3%
S=C(Nc1ccc(Nc2ccccc2)cc1)Nc1ccccn1,-6,?,2.5µM*,24%,0.71µM*,?
Cc1ccc(NC(=O)C2CCN(C(=O)NCc3ccccc3)CC2)cc1C,-3,-16%,8%,-3%,3%,-7%
CSc1cccc(NC(=O)c2[nH]c(C)c(C(C)=O)c2C)c1,-3,1%,-17%,-9%,-9%,?
O=C(CCc1nnc(-c2ccsc2)o1)N1CCc2c(Cl)cccc2C1,0,-4%,?,-6%,?,-4%
COCCN(C(=O)c1snc(C(N)=O)c1N)C(C(=O)NC1CCCCC1)c1ccc(N(C)C)cc1 (centres undefined),-10,-1%,1%,-2%,57%,3%
Cc1c(NC(=O)COC(=O)C23CC4CC(CC(O)(C4)C2)C3)c(=O)n(-c2ccccc2)n1C,26,-10%,3%,-3%,2%,-1%
Cc1cccc(NC(=O)c2onc3c2CCCC3)n1,?,-9%,5.6µM*,4%,2µM*,?
CC(C)(C)NC(=O)/C(=C\c1ccco1)NC(=O)c1ccco1,6,-9%,-1%,-1%,-2%,-2%
CCN(CC)C(=O)[C@H]1C[C@H](CC(=O)NC/C=C(\C)CCC=C(C)C)C(=O)N2CCc3c([nH]c4cc(-c5ccco5)ccc34)[C@]12C,1,17%[9.22 µM],.,21µM*,.,-6%
CCCCNC(=S)NNC(=O)c1ccncc1,-13,-16%,-3%,-20%,?,3%
COc1cc(/C=C(\C#N)c2nc3ccccc3[nH]2)cc(Br)c1OCc1ccc(F)cc1,2,?,-20%,8.2µM*,28%,0%
O=C(/C=C/c1ccc(Cl)c(Cl)c1)NC1=NCCS1,-7,1%,?,7%,7.9µM*,-1%
COc1cc2c(cc1OC)C(C)N(C(=O)Nc1ccccc1)CC2 (centres undefined),6,5.2µM*,-2%,?,-14%,?
COc1cccc(C(=O)NC2CC(C)(C)Cc3c2cnn3-c2cccc(F)c2)c1OC (centres undefined),-4,-5%,1%,?,15%,8%
OC1OC[C@H](O)[C@H](O)[C@H]1O (some centres undefined),.,.,-8%,.,3%,.
CCCCCn1c(=S)[nH]c2cc(C(=O)N3CCN(C(=O)OCC)CC3)ccc2c1=O,-1,-2%,?,?,?,-4%
Cn1cccc1/C=C1\CC(C(C)(C)C)C/C(=C\c2cccn2C)C1=O (centres undefined),-9,?,5µM*,3.7µM*,?,-3%
CCCCNC(=O)COn1nnc2ccc(S(=O)(=O)N3CCOCC3)cc21,-6,-13%,.,6%,.,0%
Cc1ccc(S(=O)(=O)N2CCN(C(=O)COC(=O)CCOc3ccc(C(C)(C)C)cc3)CC2)cc1,-21,18µM*,.,4%,.,?
O=C(CN1C(=O)C(=O)N(Cc2ccccc2)C1=O)Nc1cc(Cl)cc(Cl)c1,33,18µM*,?,?,?,?
Cc1cn([C@H]2C[C@H](N=[N+]=[N-])[C@H](CO)O2)c(=O)[nH]c1=O,.,-15%,4%,3%,3%[10 µM],.
N#Cc1c(-c2cccs2)cc(-c2ccccn2)nc1N,19,?,7.9µM*,?,?,1%
COc1ccc(-n2cnnc2SCC(=O)c2ccc(S(=O)(=O)N3CCOCC3)cc2)cc1,0,0%,20µM*,-2%,?,?
SMILES,Giardia killer,SW480 rereplic,Gal4-VP16 FLuc,MCF10A rereplic,RORg inh,BCR signal inh
O=C(N/N=C/c1ccc([N+](=O)[O-])cc1)c1cc2ccccc2o1,-10,-12%,-1%,-3%,0%,?
COc1cccc(OC)c1C(=O)Nc1ccc(C(=O)NCc2ccccc2)cc1,15,1%,15%,-1%,3%,-1%
CCOC(=O)CNC(=O)CSc1nc2cccnc2n1Cc1ccccc1,-3,14%,-3%,11%,7%,?
Cc1ccc(CCC(=O)Nc2ccc(N(C)C)cc2)o1,-10,?,?,6%,0.56µM*,?
O=C(Cc1csc(Nc2nc(=S)[nH]c3ccccc23)n1)NCCCN1CCN(c2ccccc2F)CC1,?,18µM*,10µM*,7.3µM*,2µM*,?
c1cc(Nc2ncnc3sc4c(c23)CCC4)ccn1,0,-6%,10%,0%,-1%,6%
O=C(Nc1nc2ccccc2[nH]1)Nc1ccccc1F,-6,-4%,?,1%,?,?
Cc1ccc(C(=O)O/N=C(\N)c2ccccn2)c(C)c1,-20,?,6.3µM*,7.3µM*,?,?
Cc1cc(C(=O)N/N=C/c2ccc([N+](=O)[O-])s2)n[nH]1,-90*,?,?,?,-40%,?
Cc1ccccc1NC(=O)c1ccc(F)c(S(=O)(=O)N2CCN(c3ccccc3F)CC2)c1,.,.,.,.,.,-7%
Cc1ccc(Cn2c(C(C)Nc3nc(-c4ccc(C)cc4)cs3)nc3cc(Cl)c(Cl)cc32)cc1 (centres undefined),7,-1%,-19%,-9%,11µM*,-15%
CC(=O)N1N=C(c2ccccc2OC(=O)/C=C/c2ccccc2)CC1c1ccccc1 (centres undefined),-18,-8%,9%,1%,38%,?
CCc1nc2nc(C)c(NS(=O)(=O)c3ccc(Cl)cc3)c(=O)n2[nH]1,5,-9%,-10%,-14%,-21%,-2%
C=CCNc1nc(NCC)nc(N2CCOCC2)n1,8,-5%,-23%,0%,2µM*,?
COc1cc(NC(=O)CSc2ncnc3sc4c(c23)CCCC4)c(C(=O)O)cc1OC,4,2%,-2%,?,-22%,-2%
O=C(Nc1ccc(Cl)cn1)c1ccccc1F,?,12µM*,-20%,13µM*,-45%,.
COCCCNC(=S)NC(=O)c1ccc(C)cc1,9,-8%,?,5%,13µM*,3%
COC(=O)[C@@H]1[C@@H](C#N)C2(c3ccccc3-c3ccccc32)N(c2ccc(Cl)cc2)N1C#N,17,?,10µM*,5.2µM*,16µM*,?
CCn1c(SCC(=O)Nc2ccc3c(c2)OCCO3)nnc1-c1c[nH]c2ccccc12,-1,6%,13%,4%,43%,0%
O=C(C#Cc1ccccc1)c1ccco1,3,5.8µM*,3.2µM*,?,2.8µM*,?
COc1ccc(CCNC(=O)CN(c2ccc(OC)c(OC)c2)S(=O)(=O)c2ccccc2)cc1OC,34,-6%,1%,-32%,-17%,-2%

# High-throughput results: PubChem, National Center for Advancing Translational Sciences (NCATS)
